Experimental data taken from PubChem BioAssay.
Inconclusive results are not listed. The source made the active and inactive calls. Unless noted, how the calls were made is not given here.

Columns and labels:
[1] = rapamycin-like changes in RPL19A-GFP expression – cell-based, S. cerevisiae, multiplex flow cytometry, primary screen (AID 1862; in the data active means percent of DMSO control GFP below about 86%;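 further: lower values mimic rapamycin by blocking the RPL19A rise seen in DMSO cells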); conditions: S. cerevisiae RPL19A-GFP strain, flow cytometry fluorescence, 3 h; at 10 µM; stronger effect = lower value
[2] = TOR pathway GLN3 branch reporter MEP2-GFP changes – S. cerevisiae, multiplex flow cytometry, primary screen (AID 1867;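 active means GFP response, as percent of the DMSO control, above the screen-wide mean plus 3 SD, about 139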;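 further: median GFP channel fluorescence of barcode-gated MEP2-GFP cells measured by flow cytometry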); conditions: S. cerevisiae MEP2-GFP strain, 3 h, at 10 µM, stronger effect = higher value
[3] = TOR pathway RTG branch CIT2 reporter changes – S. cerevisiae, GFP fusion, multiplex flow cytometry, primary screen (AID 1870;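 active means percent response above a set limit, the screen-wide mean plus 3 SD, cut at about 130% in these data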;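 further: barcoded CIT2-GFP strain pooled with four other GFP strains with rapamycin as positive control; median GFP fluorescence per well over plate mean of DMSO wells so 100% = DMSO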); conditions: S. cerevisiae CIT2-GFP expression, 3 h, at 10 µM, stronger effect = higher value
[4] = TOR pathway LAP4-GFP level changes – S. cerevisiae, multiplex flow cytometry, primary screen (AID 1873;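 active means GFP signal, as percent of the solvent control, above the screen mean plus 3 SD, about 149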); conditions: S. cerevisiae LAP4-GFP expression, 3 h, at 10 µM, stronger effect = higher value
[5] = yeast AGP1-GFP level changes, GLN3 branch – cell-based, multiplex flow cytometry, S. cerevisiae, primary screen (AID 1887;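 active means GFP signal above the screen-wide mean plus 3 SD, that is over about 124.5% of the solvent control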;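 further: AGP1-GFP fusion strain of S. cerevisiae within a five-strain barcoded multiplex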); conditions: 3 h, at 10 µM, stronger effect = higher value
[6] = reduced mouse 2C T cell binding to pMHC/ICAM-1 vesicles – MLPCN validation set, flow cytometry, LFA-1/ICAM-1 modulator project, pilot screen (AID 2523;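 active means response below a set limit, under 55% cells CD8-positive and vesicle-bound, and CD8 cells' 90th-percentile brightness under 279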;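 on vesicle binding response: mean PE anti-B7-1 fluorescence of CD8+ cells relative to row control; 100% = QL9-loaded vesicles with DMSO vehicle in the same plate row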); conditions: 2C mouse CD8+ T cells, at 7 µM, stronger effect = lower value; double positive events: measured here: CD8+/vesicle+ event percentage
[7] = biological target: Integrin beta-1 (Homo sapiens) + Integrin alpha-4 (Homo sapiens) (UniProt P13612+P05556); experiment: alpha4beta1 integrin LIBS antibody binding reduction – U937 cells, HUTS-21 mAb, flow cytometry, validation set, VLA-4 allosteric modulator project, pilot screen (AID 2674;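 active means inhibition above 50%, about 3 SD of the validation set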;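 further: antibody binding induced by the VLA-4 ligand LDV present at three times its Kd; 0% = LDV ligand with antibody and no compound and 100% = antibody without LDV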); conditions: HUTS-21 LIBS mAb binding, at 6.7 µM, stronger effect = higher value
[8] = calorie-restriction mimetic ROS inhibitors, yeast – validation compound set, pilot screen (AID 2706;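 active means superoxide response below 65% of plate, a cut near 3 SD across the whole screen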;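 further: yeast exposed to compound for one week at 30 degrees C before staining; 100% = mean of all compound wells on the same plate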); conditions: S. cerevisiae aging, superoxide DHE fluorescence; at 10 µM; stronger effect = lower value
[9] = biological target: Beta-adrenergic receptor kinase 1 (Homo sapiens) (UniProt P25098); experiment: GRK2 binders displacing RNA aptamer, biochemical, validation, human GRK2, bead flow cytometry (AID 488806;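 active means aptamer binding inhibition above 30%, about 3 SD of noise from non-fluorescent compounds; inactive means inhibition at or below 30%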); conditions: bead-bound GRK2, FAM-aptamer displacement, at 10 µM, stronger effect = higher value
[10] = biological target: Beta-2 adrenergic receptor (Homo sapiens) (UniProt P07550); experiment: agonist-induced loss of surface beta2AR – cell-based, FAP fluorogen, flow cytometry, validation set, pilot screen (AID 504459;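 active means percent response above 42, roughly 3 SD of non-fluorescent test compounds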;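 further: agonist-driven loss of surface beta2AR via internalization measured by FAP dye flow cytometry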); conditions: Am2.2-beta2AR cells, at 10 µM, stronger effect = higher value
[11] = biological target: AP-2 complex subunit beta (Homo sapiens) (UniProt P63010); experiment: beta-arrestin/AP2 interaction blockers – biochemical, validation set, GST-AP2 beads, flow cytometry, pilot screen (AID 504541;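 active means inhibition above 54%, about 3 SD of non-fluorescent compounds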;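 further: AP2 carries R879A mutation and is captured from E. coli lysate; bead-bound FITC arrestin peptide fluorescence measuring arrestin peptide binding to AP2; 0% = DMSO wells and 100% = excess unlabeled arrestin peptide control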); conditions: FITC arrestin peptide, at 10 µM, stronger effect = higher value
[12] = cytosolic pH regulators acting via V-ATPase – S. cerevisiae, pHLuorin, HTS validation (AID 504600; in the data active means response above about 15%;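 further: plate controls were DMSO for no effect and reference compound for full effect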); conditions: V-ATPase proton transport, at 10 µM, stronger effect = higher value
[13] = tested on: anti-desmoglein-3 scFv antibody binding to human DSG3; experiment: blockers of pathogenic pemphigus antibody–desmoglein-3 binding – biochemical, validation compound set, bead-based, flow cytometry, pilot screen (AID 588368;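 active means binding below the plate cutoff, the plate median minus 3 SD, with a reading above zero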;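 further: signal is the median channel fluorescence of bead-bound GFP antibody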); conditions: Protein G beads, DSG3-Fc, scFv-GFP binding, at 10 µM, stronger effect = lower value
[14] = tested on: Botulinum neurotoxin type F light chain protease (Clostridium botulinum); experiment: Clostridium botulinum type F light chain protease inhibitors, microsphere substrate cleavage, validation (AID 588459); conditions: multiplex microsphere protease substrate cleavage assay, flow cytometry; at 10 µM; stronger effect = higher value
[15] = biological target: Botulinum neurotoxin type A (Clostridium botulinum) (UniProt P0DPI0); experiment: BoNT/A light chain protease inhibitors, biochemical, multiplex microsphere flow cytometry, validation set (AID 588460); conditions: at 10 µM, stronger effect = higher value
[16] = biological target: Lethal factor (Bacillus anthracis) (UniProt P15917); experiment: Bacillus anthracis lethal factor inhibition, microsphere flow cytometry protease assay, validation at 10 µM (AID 588461); conditions: multiplex microsphere protease cleavage assay, stronger effect = higher value
[17] = Nile Red efflux blockade in pump-expressing yeast – validation compound set, multiplex, phenotypic, pilot screen (AID 588506;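 active means efflux inhibition above 0.42, the validation set average plus 4 SD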;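 further: Nile Red retained in cells so higher fluorescence means more efflux inhibition; 0 = negative control wells and 1 = enniatin B 25 µM full block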); conditions: S. cerevisiae pump-expressing triplex, Nile Red efflux flow cytometry; at 10 µM; stronger effect = higher value
[18] = biological target: ATP-binding cassette sub-family B member 6 (Homo sapiens) (UniProt Q9NP58); experiment: blockers of ABCB6-driven porphyrin uptake – K562-ABCB6 cells, flow cytometry, validation set, pilot screen (AID 588550;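 active means inhibition above the screen-wide mean plus 3 SD, about 51%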;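 further: 0% = DMSO wells and 100% = benzethonium chloride 70 µM positive control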); conditions: K562-ABCB6 porphyrin accumulation, 1 h, at 10 µM, stronger effect = higher value
[19] = AML differentiation inducers, ER-HoxA9 marrow cells – cell-based, GFP/MAC1 double positive, flow cytometry, validation set, primary screen (AID 588685;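 active means differentiation response of at least 50%, scaled between solvent and reference control, from cells with both markers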;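 further: compound exposure lasts four days before antibody staining and flow analysis; 0% = DMSO wells and 100% = 5 µM fulvestrant positive control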); conditions: stronger effect = higher value

Sequence of AP-2 complex subunit beta (Homo sapiens) (P63010 whole entry, looked up, one chain of several): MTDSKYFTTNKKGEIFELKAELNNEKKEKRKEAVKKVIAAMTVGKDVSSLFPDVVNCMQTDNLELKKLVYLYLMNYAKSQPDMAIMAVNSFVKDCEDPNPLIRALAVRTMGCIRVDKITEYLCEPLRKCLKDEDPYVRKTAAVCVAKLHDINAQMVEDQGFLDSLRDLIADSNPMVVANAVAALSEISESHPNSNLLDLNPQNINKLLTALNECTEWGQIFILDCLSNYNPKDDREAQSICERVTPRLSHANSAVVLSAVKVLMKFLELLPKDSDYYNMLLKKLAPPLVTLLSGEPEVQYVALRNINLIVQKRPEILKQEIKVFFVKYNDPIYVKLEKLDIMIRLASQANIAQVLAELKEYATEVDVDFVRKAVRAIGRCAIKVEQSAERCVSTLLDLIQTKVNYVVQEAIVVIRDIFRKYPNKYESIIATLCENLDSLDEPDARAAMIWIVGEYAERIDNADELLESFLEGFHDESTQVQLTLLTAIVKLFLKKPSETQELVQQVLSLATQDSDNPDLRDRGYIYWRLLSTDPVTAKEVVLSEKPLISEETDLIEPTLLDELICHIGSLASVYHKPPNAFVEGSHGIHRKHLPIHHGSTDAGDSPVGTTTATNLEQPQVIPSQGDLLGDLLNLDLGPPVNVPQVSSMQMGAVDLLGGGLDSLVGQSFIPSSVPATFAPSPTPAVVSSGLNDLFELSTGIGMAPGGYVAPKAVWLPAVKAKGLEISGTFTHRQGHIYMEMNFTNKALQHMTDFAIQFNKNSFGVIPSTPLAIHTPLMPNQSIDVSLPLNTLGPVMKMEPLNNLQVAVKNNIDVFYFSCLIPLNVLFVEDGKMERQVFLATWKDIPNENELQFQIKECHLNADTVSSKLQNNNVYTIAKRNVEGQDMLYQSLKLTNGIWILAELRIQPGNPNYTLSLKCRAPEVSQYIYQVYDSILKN
Sequence of Lethal factor (Bacillus anthracis) (P15917 whole entry, looked up): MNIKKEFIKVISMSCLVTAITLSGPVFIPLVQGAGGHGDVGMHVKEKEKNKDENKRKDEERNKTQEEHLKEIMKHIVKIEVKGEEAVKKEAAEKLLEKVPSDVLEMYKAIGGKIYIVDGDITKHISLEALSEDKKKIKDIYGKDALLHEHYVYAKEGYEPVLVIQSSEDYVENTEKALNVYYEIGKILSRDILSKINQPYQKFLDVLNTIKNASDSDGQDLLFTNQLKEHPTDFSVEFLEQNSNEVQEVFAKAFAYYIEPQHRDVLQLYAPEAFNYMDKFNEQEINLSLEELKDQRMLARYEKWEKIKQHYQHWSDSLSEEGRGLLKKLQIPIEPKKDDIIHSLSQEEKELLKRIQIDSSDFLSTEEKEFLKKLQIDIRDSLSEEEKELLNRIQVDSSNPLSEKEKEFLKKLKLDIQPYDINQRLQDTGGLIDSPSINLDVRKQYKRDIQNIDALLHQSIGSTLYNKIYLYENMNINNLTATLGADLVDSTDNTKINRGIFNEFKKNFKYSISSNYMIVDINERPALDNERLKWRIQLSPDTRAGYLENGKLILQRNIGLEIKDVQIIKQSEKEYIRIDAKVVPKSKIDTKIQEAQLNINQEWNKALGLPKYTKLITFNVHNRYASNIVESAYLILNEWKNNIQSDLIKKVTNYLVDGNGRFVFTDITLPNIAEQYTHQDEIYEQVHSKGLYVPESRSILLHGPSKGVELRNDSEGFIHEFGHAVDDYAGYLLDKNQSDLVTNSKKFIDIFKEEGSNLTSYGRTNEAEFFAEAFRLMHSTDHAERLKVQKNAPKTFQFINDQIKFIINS
Sequence of ATP-binding cassette sub-family B member 6 (Homo sapiens) (Q9NP58 whole entry, looked up): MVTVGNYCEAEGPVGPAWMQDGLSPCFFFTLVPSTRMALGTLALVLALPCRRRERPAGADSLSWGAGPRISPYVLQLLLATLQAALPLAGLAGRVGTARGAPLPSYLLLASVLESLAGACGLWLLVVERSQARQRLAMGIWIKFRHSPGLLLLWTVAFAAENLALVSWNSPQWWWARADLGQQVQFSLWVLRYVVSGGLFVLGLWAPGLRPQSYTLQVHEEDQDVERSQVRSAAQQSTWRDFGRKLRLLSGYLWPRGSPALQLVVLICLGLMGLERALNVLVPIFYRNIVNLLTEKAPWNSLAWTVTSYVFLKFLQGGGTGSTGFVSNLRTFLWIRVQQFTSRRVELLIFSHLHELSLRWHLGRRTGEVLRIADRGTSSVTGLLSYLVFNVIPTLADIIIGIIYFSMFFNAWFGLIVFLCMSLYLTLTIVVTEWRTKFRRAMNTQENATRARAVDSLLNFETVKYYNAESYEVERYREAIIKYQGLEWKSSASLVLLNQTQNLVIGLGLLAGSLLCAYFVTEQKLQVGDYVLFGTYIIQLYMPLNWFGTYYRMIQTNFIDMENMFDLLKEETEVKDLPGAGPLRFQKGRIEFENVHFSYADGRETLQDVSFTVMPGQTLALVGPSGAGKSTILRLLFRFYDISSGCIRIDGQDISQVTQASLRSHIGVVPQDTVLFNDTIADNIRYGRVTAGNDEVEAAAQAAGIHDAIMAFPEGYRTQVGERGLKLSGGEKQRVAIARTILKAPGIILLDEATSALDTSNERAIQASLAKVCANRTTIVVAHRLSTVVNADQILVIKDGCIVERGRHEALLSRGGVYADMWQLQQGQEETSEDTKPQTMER
Sequence of Beta-adrenergic receptor kinase 1 (Homo sapiens) (P25098 whole entry, looked up): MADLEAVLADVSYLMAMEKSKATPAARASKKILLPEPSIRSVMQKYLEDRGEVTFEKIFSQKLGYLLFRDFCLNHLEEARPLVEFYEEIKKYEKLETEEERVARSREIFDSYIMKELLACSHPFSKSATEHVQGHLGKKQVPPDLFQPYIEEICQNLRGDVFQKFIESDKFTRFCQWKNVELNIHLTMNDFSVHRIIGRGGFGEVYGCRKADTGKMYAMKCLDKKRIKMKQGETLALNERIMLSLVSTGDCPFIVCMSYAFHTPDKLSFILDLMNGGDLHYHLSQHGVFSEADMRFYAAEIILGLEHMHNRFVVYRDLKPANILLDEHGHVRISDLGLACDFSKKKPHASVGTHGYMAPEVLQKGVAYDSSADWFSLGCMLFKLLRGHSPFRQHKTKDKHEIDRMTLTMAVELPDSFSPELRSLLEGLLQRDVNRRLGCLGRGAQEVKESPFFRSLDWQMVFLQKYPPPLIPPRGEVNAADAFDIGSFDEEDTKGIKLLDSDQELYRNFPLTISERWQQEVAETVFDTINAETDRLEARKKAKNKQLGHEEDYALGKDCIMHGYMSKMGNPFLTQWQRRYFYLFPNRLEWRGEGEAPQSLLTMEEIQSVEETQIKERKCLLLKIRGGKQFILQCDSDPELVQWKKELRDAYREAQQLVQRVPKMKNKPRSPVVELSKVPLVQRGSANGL
Sequence of Beta-2 adrenergic receptor (Homo sapiens) (P07550 whole entry, looked up): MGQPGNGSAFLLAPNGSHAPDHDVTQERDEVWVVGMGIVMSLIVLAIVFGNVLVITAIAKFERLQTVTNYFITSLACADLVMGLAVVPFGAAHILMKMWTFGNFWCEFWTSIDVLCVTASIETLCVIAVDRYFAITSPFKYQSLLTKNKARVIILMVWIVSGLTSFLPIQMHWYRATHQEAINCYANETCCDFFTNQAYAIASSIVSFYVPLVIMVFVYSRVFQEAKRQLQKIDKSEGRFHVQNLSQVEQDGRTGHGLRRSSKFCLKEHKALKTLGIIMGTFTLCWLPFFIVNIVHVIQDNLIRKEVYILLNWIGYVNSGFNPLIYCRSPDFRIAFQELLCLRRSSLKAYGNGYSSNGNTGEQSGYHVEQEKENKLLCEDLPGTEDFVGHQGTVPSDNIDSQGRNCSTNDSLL
Sequence of Botulinum neurotoxin type A (Clostridium botulinum) (P0DPI0 whole entry, looked up): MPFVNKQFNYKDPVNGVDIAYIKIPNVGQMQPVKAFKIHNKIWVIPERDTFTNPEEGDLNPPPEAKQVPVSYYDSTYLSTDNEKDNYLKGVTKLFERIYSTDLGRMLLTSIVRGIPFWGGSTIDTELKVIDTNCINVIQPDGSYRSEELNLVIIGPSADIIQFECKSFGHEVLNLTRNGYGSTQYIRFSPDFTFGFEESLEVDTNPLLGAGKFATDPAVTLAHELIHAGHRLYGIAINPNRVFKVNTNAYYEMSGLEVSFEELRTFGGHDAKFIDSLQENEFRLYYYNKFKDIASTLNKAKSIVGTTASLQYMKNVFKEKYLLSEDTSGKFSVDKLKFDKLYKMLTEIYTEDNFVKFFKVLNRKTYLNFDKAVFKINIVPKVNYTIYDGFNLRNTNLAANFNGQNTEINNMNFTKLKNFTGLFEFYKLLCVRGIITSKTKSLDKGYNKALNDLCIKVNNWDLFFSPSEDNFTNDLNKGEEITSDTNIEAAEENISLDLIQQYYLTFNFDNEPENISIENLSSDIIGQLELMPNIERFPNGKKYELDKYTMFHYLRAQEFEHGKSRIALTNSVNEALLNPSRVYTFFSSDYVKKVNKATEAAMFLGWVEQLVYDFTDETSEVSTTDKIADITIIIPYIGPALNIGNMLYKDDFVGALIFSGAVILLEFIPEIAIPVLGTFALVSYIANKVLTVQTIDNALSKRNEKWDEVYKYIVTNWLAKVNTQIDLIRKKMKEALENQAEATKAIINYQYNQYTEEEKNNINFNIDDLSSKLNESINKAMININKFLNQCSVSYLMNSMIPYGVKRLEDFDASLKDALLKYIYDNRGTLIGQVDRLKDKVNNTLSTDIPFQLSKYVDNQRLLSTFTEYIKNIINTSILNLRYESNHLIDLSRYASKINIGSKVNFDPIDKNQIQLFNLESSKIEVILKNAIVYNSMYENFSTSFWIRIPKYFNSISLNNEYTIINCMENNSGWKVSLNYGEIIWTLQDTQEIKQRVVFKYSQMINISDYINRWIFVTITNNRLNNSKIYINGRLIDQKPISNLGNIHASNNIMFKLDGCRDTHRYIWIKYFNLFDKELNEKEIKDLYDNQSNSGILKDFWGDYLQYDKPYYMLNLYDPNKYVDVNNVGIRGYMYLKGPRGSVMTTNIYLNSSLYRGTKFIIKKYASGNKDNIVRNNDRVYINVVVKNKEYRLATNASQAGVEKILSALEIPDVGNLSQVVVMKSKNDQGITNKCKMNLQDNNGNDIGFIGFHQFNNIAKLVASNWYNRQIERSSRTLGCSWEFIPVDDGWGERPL

SMILES	percent of DMSO control GFP [1]	GFP response vs DMSO [2]	percent response of DMSO control [3]	GFP response vs DMSO [4]	GFP response, % of DMSO [5]	double positive events [6] [%]	vesicle binding response [6]	inhibition [7]	superoxide response (% of plate) [8]	aptamer binding inhibition [9]	response [10]	inhibition [11]	response [12]	binding (% of control) [13]	inhibition [14]	inhibition [15]	inhibition [16]	efflux inhibition (fraction of control) [17]	inhibition [18]	differentiation response [19]
CN1CC[C@@]23CCCC[C@@H]2[C@@H]1Cc1ccc(O)cc13	99.4% (inactive)	110% (inactive)	96.6% (inactive)	98.6% (inactive)	100% (inactive)	60.4	47.7% (inactive)	-0.45% (inactive)	109% (inactive)	-1% (inactive)	2.76% (inactive)	9.83% (inactive)	-1.79% (inactive)	92% (inactive)	-10% (inactive)	-1.6% (inactive)	-1.3% (inactive)	-0.07 (inactive)	2% (inactive)	3.18% (inactive)
O=c1c2ccccc2[se]n1-c1ccccc1	99.6% (inactive)	94.6% (inactive)	110% (inactive)	94.4% (inactive)	99.2% (inactive)	57.5	111% (inactive)	15.4% (inactive)	120% (inactive)	5% (inactive)	12.7% (inactive)	116% (active)	-0.76% (inactive)	9.72% (active)	33.2% (active)	92.6% (active)	-9.3% (inactive)	37.3 (active)	5% (inactive)	0.41% (inactive)
CC(C)CC12CN3CCN(CC(C3)C1O)C2 (stereo not given)	89.8% (inactive)	116% (inactive)	111% (inactive)	89.7% (inactive)	105% (inactive)	65.4	153% (inactive)	-2.27% (inactive)	91.5% (inactive)	-7% (inactive)	4.34% (inactive)	-0.1% (inactive)	-1.9% (inactive)	110% (inactive)	3.6% (inactive)	-0.7% (inactive)	-4.5% (inactive)	-0.28 (inactive)	13% (inactive)	10.6% (inactive)
CN1C2CCC1CC(OC(=O)CCN1CCCC1)C2 (stereo not given)	105% (inactive)	105% (inactive)	107% (inactive)	115% (inactive)	113% (inactive)	61.6	194% (inactive)	8.25% (inactive)	98.4% (inactive)	4% (inactive)	-8.97% (inactive)	33.9% (inactive)	-1.35% (inactive)	107% (inactive)	3.2% (inactive)	1.3% (inactive)	1.5% (inactive)	0.08 (inactive)	0% (inactive)	-0.06% (inactive)
C[C@@H]1O[C@@H](O[C@H]2C[C@@H](O)[C@]3(CO)[C@H]4[C@H](O)C[C@]5(C)[C@@H](C6COC(=O)C6)CC[C@]5(O)[C@@H]4CC[C@]3(O)C2)[C@H](O)[C@H](O)[C@H]1O (stereo not given in full)	97.3% (inactive)	102% (inactive)	105% (inactive)	112% (inactive)	119% (inactive)	62.7	183% (inactive)	6.55% (inactive)	94.2% (inactive)	1% (inactive)	-12.8% (inactive)	-5.57% (inactive)	-2.1% (inactive)	104% (inactive)	-0.5% (inactive)	-0.7% (inactive)	3.5% (inactive)	-0.04 (inactive)	-3% (inactive)	-4% (inactive)
C[C@]12CCC(=O)C=C1CCC1C2CC[C@@]2(C)C1CC[C@@]2(O)CC#N (stereo not given in full)	99.8% (inactive)	105% (inactive)	101% (inactive)	90.7% (inactive)	98% (inactive)	71.1	961% (inactive)	12% (inactive)	95.6% (inactive)	5% (inactive)	-3.28% (inactive)	-0.45% (inactive)	-1.52% (inactive)	97.9% (inactive)	3.3% (inactive)	-0.9% (inactive)	-2.6% (inactive)	-0.07 (inactive)	8% (inactive)	11% (inactive)
O=C1NC(=O)C2(Cc3ccccc3N3CCCC32)C(=O)N1c1ccc(Cl)cc1 (stereo not given)	106% (inactive)	88.8% (inactive)	101% (inactive)	93.3% (inactive)	97.5% (inactive)	64.8	186% (inactive)	14.1% (inactive)	104% (inactive)	6% (inactive)	-5.5% (inactive)	-2.86% (inactive)	0.31% (inactive)	100% (inactive)	-0.7% (inactive)	0.8% (inactive)	0.9% (inactive)	0.24 (inactive)	12% (inactive)	1.22% (inactive)
CC12CN3CC(C)(CN(C1)C3c1cccs1)C2=O (stereo not given)	101% (inactive)	99.3% (inactive)	109% (inactive)	97.3% (inactive)	107% (inactive)	63	181% (inactive)	-9.79% (inactive)	102% (inactive)	4% (inactive)	-0.2% (inactive)	-2.92% (inactive)	-1.09% (inactive)	99.3% (inactive)	-2.3% (inactive)	-0.1% (inactive)	-4.2% (inactive)	0.05 (inactive)	6% (inactive)	-7.57% (inactive)
